Test results reported in the antibiotic and cytotoxicity screens of Wong et al. (2023).
The whole screen tested about 39,000 compounds, of which about 3,300 (8.5%) were called active. The entries come from a sample that favours actives as a whole.

What follows are molecules tested on HepG2 (assay: cytotoxicity call (relative viability < 0.9)). Conditions: 10 µM.

**Q.** With `CCCCCCCCCC(=O)O[C@@H]1[C@@H](C)[C@@]2(O)[C@@H](C=C(CO)C[C@]3(O)C(=O)C(C)=C[C@@H]23)[C@@H]2C(C)(C)[C@]12OC(=O)CCCCCCCCC` as the molecule, how does the cytotoxicity call read?
**A.** inactive

**Q.** How did the cytotoxicity call turn out when `OCCN(CCO)CCO` was run?
**A.** inactive

**Q.** For `C[C@@H]1CN([C@@H](C)CO)C(=O)CCCn2cc(nn2)CO[C@H]1CN(C)C(=O)Oc1ccc2ccccc2c1`, which cytotoxicity call is on record?
**A.** inactive

**Q.** Which cytotoxicity call does the source give for `Cc1ccnc(N2CCNCC2)c1` here?
**A.** inactive

**Q.** How did the cytotoxicity call turn out when `CC1=C[C@H]2[C@]3(O)[C@H](C=C(CO)C[C@]2(O)C1=O)[C@H]1C(C)(C)[C@@]1(O)[C@H](O)[C@@H]3C` was run?
**A.** inactive

**Q.** How did the cytotoxicity call turn out when `c1ccc2c(c1)[nH]c1cnccc12` was run?
**A.** inactive

**Q.** How did the cytotoxicity call turn out when `CCN(CC)CCOC(=O)C(O)(c1ccccc1)c1ccccc1.Cl` was run?
**A.** inactive

**Q.** Which cytotoxicity call does the source give for `NCCc1c[nH]c2ccc(C(N)=O)cc12` here?
**A.** inactive

**Q.** Which cytotoxicity call does the source give for `Cc1cc2c(C(C)C)c(O)c(O)c(C=O)c2c(O)c1-c1c(C)cc2c(C(C)C)c(O)c(O)c(C=O)c2c1O` [listing 2 of 2 here] here?
**A.** active

**Q.** `Cn1cc(NC(=O)c2cc(NC(=O)CNC(=N)N)cn2C)cc1C(=O)NCCC(=N)N` was tested. Which cytotoxicity call did it give?
**A.** inactive

**Q.** `CC(N)C(O)c1ccccc1.Cl` (centres undefined) was tested. Which cytotoxicity call did it give?
**A.** inactive

**Q.** For `CN(C)C(=O)Oc1cccc([N+](C)(C)C)c1.COS(=O)(=O)[O-]`, which cytotoxicity call is on record?
**A.** inactive

**Q.** With `CC(=O)c1c(O)c(C)c(O)c(Cc2c(O)c3c(c(C(=O)/C=C/c4ccccc4)c2O)OC(C)(C)C=C3)c1O` as the molecule, how does the cytotoxicity call read?
**A.** inactive

**Q.** Which cytotoxicity call does the source give for `COc1cc2c(cc1O)CCNC2C` (centres undefined) here?
**A.** inactive

**Q.** Which cytotoxicity call does the source give for `CN(C)C(=O)N[C@H]1CN[C@H]2CCCO[C@H]21` here?
**A.** inactive

**Q.** Which cytotoxicity call does the source give for `CN(C)[C@@H]1C(=O)C(C(N)=O)=C(O)[C@@]2(O)C(O)=C3C(=O)c4c(O)cccc4[C@](C)(O)[C@H]3C[C@@H]12` here?
**A.** inactive

**Q.** With `C[C@@H]1CCC(=O)O1` as the molecule, how does the cytotoxicity call read?
**A.** inactive

**Q.** With `C[C@@H](N)Cc1c[nH]c2ccc(O)cc12` as the molecule, how does the cytotoxicity call read?
**A.** inactive

**Q.** How did the cytotoxicity call turn out when `CN1C(=O)[C@@]23C[C@]4([C@@]56C[C@]78SS[C@](CO)(C(=O)N7[C@@H]5Nc5ccccc56)N(C)C8=O)c5ccccc5N[C@H]4N2C(=O)[C@@]1(CO)SS3` was run?
**A.** active

**Q.** With `CCNC(=O)[C@H]1O[C@H](n2cnc3c(N)ncnc32)[C@@H](O)[C@@H]1O` as the molecule, how does the cytotoxicity call read?
**A.** inactive

**Q.** How did the cytotoxicity call turn out when `O=C1[O][SbH]23[O]C(=O)[C@H]([O]2)[C@H]2[O][SbH]4([O]C(=O)[C@H]([O]4)[C@H]1[O]3)[O]C2=O` was run?
**A.** active

**Q.** How did the cytotoxicity call turn out when `C[C@@H](O)CN1C[C@H]2C[C@@H](C1)c1cccc(=O)n1C2` was run?
**A.** inactive

**Q.** With `OC[C@H]1O[C@@H](Oc2c[nH]c3ccc(Br)c(Cl)c23)[C@H](O)[C@@H](O)[C@H]1O` as the molecule, how does the cytotoxicity call read?
**A.** inactive

**Q.** `C[C@H]1C[C@@H](O)[C@]2(O)[C@@]13CC(=O)OC[C@@]2(C)[C@](C)(O)C(=O)C3` was tested. Which cytotoxicity call did it give?
**A.** inactive

**Q.** How did the cytotoxicity call turn out when `O=C1CC[C@]2(CCCN(Cc3cnc[nH]3)C2)N1` was run?
**A.** inactive

**Q.** With `CCn1cc(C(=O)[O-])c(=O)c2cc3c(cc21)OCO3.[K+]` as the molecule, how does the cytotoxicity call read?
**A.** inactive

**Q.** Which cytotoxicity call does the source give for `CCCN1CC(CSC)CC2c3cccc4[nH]cc(c34)CC21.CS(=O)(=O)O` (centres undefined) here?
**A.** inactive

**Q.** How did the cytotoxicity call turn out when `NCC(=O)c1ccccc1` was run?
**A.** inactive

**Q.** Which cytotoxicity call does the source give for `CCN1C[C@]23CNC[C@@H](C[C@H]2S1(=O)=O)O3` here?
**A.** inactive

**Q.** With `Cc1cc(C(=O)N2CC[C@H]3[C@@H]2CCN3C)no1` as the molecule, how does the cytotoxicity call read?
**A.** inactive

**Q.** With `N/N=C(/N)NO` as the molecule, how does the cytotoxicity call read?
**A.** inactive

**Q.** With `S=C=Nc1cccc(C2(N3CCCCC3)CCCCC2)c1` as the molecule, how does the cytotoxicity call read?
**A.** active

**Q.** `NC(=O)N1C[C@@H]2C[C@H]1CN2` was tested. Which cytotoxicity call did it give?
**A.** inactive

**Q.** For `O=C1C[C@@H](c2ccc(O)cc2)CN1`, which cytotoxicity call is on record?
**A.** inactive

**Q.** Which cytotoxicity call does the source give for `C1CCC(NC2CCCC2)CC1` here?
**A.** inactive

**Q.** Which cytotoxicity call does the source give for `C[C@@H]1CN([C@H](C)CO)C(=O)CCCn2nncc2CO[C@H]1CN(C)C(=O)Oc1ccc2ccccc2c1` here?
**A.** inactive

**Q.** Which cytotoxicity call does the source give for `O=C(CCCN1CCC2(CC1)C(=O)N(Cc1cccc(F)c1)CN2c1ccccc1)c1ccc(F)cc1` here?
**A.** active

**Q.** For `CCOC1OC2OC3(C)CCC4C(C)CCC(C1C)C24OO3` (centres undefined), which cytotoxicity call is on record?
**A.** active

**Q.** For `Cc1cc2c(C(C)C)c(O)c(O)c(C=O)c2c(O)c1-c1c(C)cc2c(C(C)C)c(O)c(O)c(C=O)c2c1O` [listing 1 of 2 here], which cytotoxicity call is on record?
**A.** inactive

**Q.** For `NC(=O)c1cn([C@@H]2O[C@H](CO)[C@@H](O)[C@H]2O)c2ncnc(N)c12`, which cytotoxicity call is on record?
**A.** active

**Q.** For `CN(C)[C@@H](CN)c1cccc(C(F)(F)F)c1`, which cytotoxicity call is on record?
**A.** inactive

**Q.** For `C[C@@H]1NC[C@@H]2CCCN2C1=O`, which cytotoxicity call is on record?
**A.** inactive

**Q.** `CN(C)C(=O)Oc1ccc[n+](C)c1` was tested. Which cytotoxicity call did it give?
**A.** inactive

**Q.** With `CN1CCN(c2nc(=O)c3c([nH]2)CCCC3)CC1` as the molecule, how does the cytotoxicity call read?
**A.** inactive

**Q.** Which cytotoxicity call does the source give for `CN(C)C(=O)CN1CCN(C)C(=O)[C@]12CCN(c1ncccn1)C2` here?
**A.** inactive

**Q.** With `c1ccc2sc(C3(N4CCCC4)CCCCC3)cc2c1` as the molecule, how does the cytotoxicity call read?
**A.** inactive

**Q.** `CN1[C@@H]2C[C@@H](O)C[C@H]1[C@@H]1O[C@@H]12` was tested. Which cytotoxicity call did it give?
**A.** inactive

**Q.** How did the cytotoxicity call turn out when `COC(=O)[C@]1(Cc2ccccc2N=[N+]=[N-])N=C(c2ccc(OCCCO)cc2)O[C@@H]1c1ccccc1CN=[N+]=[N-]` was run?
**A.** inactive

**Q.** `Cc1ccc(OC(=O)N(C)C[C@@H]2OCc3ccccc3-c3c(n(C)c4ccccc34)C(=O)N([C@@H](C)CO)C[C@@H]2C)cc1` was tested. Which cytotoxicity call did it give?
**A.** inactive

**Q.** How did the cytotoxicity call turn out when `C[C@@H]1[C@H](O)[C@@H](C)/C=C\C=C/CC\C=C/C=C\C=C/C=C\[C@@H](O[C@@H]2O[C@H](C)[C@@H](O)[C@H](N)[C@@H]2O)C[C@@H]2O[C@](O)(C[C@@H](O)[C@H](O)CC[C@@H](O)C[C@@H](O)C[C@@H](O)CC(=O)O[C@H]1C)C[C@H](O)[C@H]2C(=O)O` was run?
**A.** inactive

**Q.** How did the cytotoxicity call turn out when `CC(=O)[O][Hg][c]1ccccc1` was run?
**A.** active

**Q.** Which cytotoxicity call does the source give for `O=C1C=C2C(=CCO[C@@H]2O)O1` here?
**A.** inactive

**Q.** `C=C(C)[C@@H]1[C@H]2OC(=O)[C@@H]1[C@]1(O)C[C@H]3O[C@]34C(=O)O[C@H]2[C@]14C` was tested. Which cytotoxicity call did it give?
**A.** inactive

**Q.** With `O=C(O)/C=C/CO` as the molecule, how does the cytotoxicity call read?
**A.** inactive
